For eight compounds, Potency results are on record in PubChem BioAssay (Tox21).

Test [1] is described as follows: Nuclear factor erythroid 2-related factor 2/antioxidant responsive element (Nrf2/ARE) small molecule agonists: qHTS cell viability counter screen in human keratinocytes (AID 1919968; active = well fitted curve in the direction sought with a large enough effect in the repeat runs; an effect the other way counts as inactive or inconclusive; note: nearly all actives have a fitted effect of over 55% in size; note: potency is the fitted concentration of half-maximal effect). The method in brief:
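Measured as CellTiter-Fluor fluorescence, this readout tracks cytotoxicity in the same wells as the ARE-luciferase screen. HaCaT reporter cells (1,500/well) received compounds after a 5 h pre-incubation and were exposed for 23 h.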
In general terms: In qHTS, concentration-response curves come from the screen itself.

Test [2] is described as follows: Nuclear factor erythroid 2-related factor 2/antioxidant responsive element (Nrf2/ARE) small molecule agonists: luciferase reporter gene qHTS assay in human keratinocytes (AID 1919969). Note: nearly all actives have a fitted effect of over 35% in size. Note: potency is the fitted concentration of half-maximal effect.
The target of test [3] is Gonadotropin-releasing hormone receptor (Homo sapiens) (UniProt P30968). In words: Human gonadotropin-releasing hormone receptor (GnRHR) small molecule agonists, calcium flux assay in GnRHR-HEK293 cells (AID 1920063). Note: nearly all actives have a fitted effect of over 35% in size. The method in brief: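 Fluorescence kinetics (480 nm excitation, 540 nm emission; 3 min, 1 s steps) report calcium mobilisation in human GnRHR-HEK293 cells in agonist mode. Dye incubation: 1 h, 37 C.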
(In general: A change in cytosolic calcium serves as a functional read-out for many receptors and channels.)

Test [4] deals with KiSS-1 receptor (Homo sapiens) (UniProt Q969F8). Put plainly: Human kisspeptin (KISS1R) small molecule agonists, calcium flux assay in KISS1R-HEK293 cells (AID 1920064; active = well fitted curve in the direction sought with a large enough effect in the repeat runs; an effect the other way counts as inactive or inconclusive). The method in brief:
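Measures KISS1R agonism through calcium-sensitive dye fluorescence in stably transfected HEK293 cells, read for 3 min after pin-tool compound delivery; 15-point titrations in triplicate.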

Test [5] is described as follows: G protein-coupled receptor (GPCR) small molecule agonists, calcium flux assay: HEK293 wild type cell line counter screen (AID 1920065). The method in brief:
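Readout: fluorescence at 480 nm excitation/540 nm emission, sampled at 1 s intervals for 3 min. Cells had been cultured 18 h, then dye-loaded 1 h at 37 C before compound or ATP addition.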

Test [6] is described as follows: p53 small molecule agonists, cell-based qHTS assay with human liver microsomes: qHTS cell viability counter screen (AID 1963579). Note: nearly all actives have a fitted effect of over 45% in size. The method in brief:
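HLM-supplemented (0.5 mg/mL final) and NADPH-supplemented (0.5 mg/mL final) p53RE-bla cultures, 4,000 cells per well, were dosed with compounds in DMSO for 16 h at 37 C; luminescent ATP detection (CellTiter-Glo, 30 min, room temperature) quantified surviving cells.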

Test [7] in a line: p53 small molecule agonists, cell-based qHTS assay with rat liver microsomes: qHTS cell viability counter screen (AID 1963580). Note: nearly all actives have a fitted effect of over 45% in size. The method in brief:
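Viability is assessed in parallel with the p53 reporter read: HCT-116 p53RE-bla cells receive compounds plus rat microsomes and NADPH (0.5 mg/mL final apiece), incubate 16 h at 37 C, and then CellTiter-Glo luminescence is recorded.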

Test [8] is described as follows: p53 small molecule agonists, cell-based qHTS assay: qHTS cell viability counter screen (AID 1963581). Note: nearly all actives have a fitted effect of over 45% in size. The method in brief:
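In the same plates used for the p53 bla reporter, HCT-116 cells given compounds for 16 h at 37 C received CellTiter-Glo; luminescence was recorded 30 min later at room temperature.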

Test [9] can be described thus: p53 small molecule agonists, cell-based qHTS assay (AID 1963582; active = well fitted activation curve with a large enough effect in the signal ratio in the repeat runs, not every such curve was filed as active; the % refers to the signal ratio). The method in brief: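 Compounds are pin-transferred in DMSO onto p53RE-bla cells and incubated 16 h at 37 C. The B/G FRET beta-lactamase substrate is then applied for 2 h at RT and fluorescence recorded.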
For test [10], the target named is 5-hydroxytryptamine receptor 2A (Homo sapiens) (UniProt P28223). In words: 5-hydroxytryptamine receptor 2A (HTR2A) small molecule antagonists, cell-based qHTS assay (AID 1963586). Note: nearly all actives have a fitted effect of over 45% in size. Note: potency is the fitted concentration of half-maximal effect. The method in brief: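 Antagonist-mode intracellular calcium assay: DOI (4 nM) added after 5 min compound pre-incubation at room temperature to dye-loaded HTR2A-CHO cells. Fluorescence followed for 3 min, sampled every second.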

Test [11] has the same target. Put plainly: 5-hydroxytryptamine receptor 2A (HTR2A) small molecule agonists, cell-based qHTS assay (AID 1963587). Note: nearly all actives have a fitted effect of over 30% in size. The method in brief: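 CHO cells stably expressing human HTR2A, plated 18 h, loaded with calcium dye 1 h at 37 C. Agonist mode: compounds added and intracellular calcium fluorescence recorded kinetically for 2 min at 1 sec intervals.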
Test [12] deals with Muscarinic acetylcholine receptor M1 (Homo sapiens) (UniProt P11229). Put plainly: Cholinergic receptor muscarinic 1 (CHRM1) small molecule antagonists, cell-based qHTS assay (AID 1963588). Note: nearly all actives have a fitted effect of over 40% in size. Note: potency is the fitted concentration of half-maximal effect. The method in brief:
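CHRM1-CHO calcium-flux assay, antagonist mode. Cells were seeded 18 h, dye-loaded 1 h at 37 C and given compound for 5 min at RT, then acetylcholine was added at 50nM. FDSS fluorescence was read 3 min; 15 concentrations, three runs.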

The target is the same in test [13]. Put plainly: Cholinergic receptor muscarinic 1 (CHRM1) small molecule agonists, cell-based qHTS assay (AID 1963589). Note: nearly all actives have a fitted effect of over 35% in size. The method in brief: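 Each compound was tested at 15 concentrations across three independent runs on dye-loaded CHO cells stably expressing human CHRM1, reading intracellular calcium fluorescence kinetically at 1 sec intervals.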
A short description of test [14]: cAMP Responsive Elements (CRE) small molecule agonists, cell-based qHTS assay (AID 1963590). The method in brief: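 Cell line: CRE-bla HEK 293T; medium DMEM/10% dialyzed FBS/0.1 mM NEAA/1 mM pyruvate/25 mM HEPES; 3 h compound exposure; beta-lactamase FRET readout after 2 h substrate loading at RT.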
Test [15] has as its target Beta-2 adrenergic receptor (Homo sapiens) (UniProt P07550). In words: Adrenergic beta2 receptor (ADRB2) small molecule antagonists, cell-based qHTS assay (AID 1963592). Note: nearly all actives have a fitted effect of over 50% in size. Note: potency is the fitted concentration of half-maximal effect. The method in brief:
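Cells (CHO, stable ADRB2 overexpression) incubated 18-20hr at 37C; compounds added from DMSO; agonist mix (1nM isoproterenol, 100uM IBMX, 25uM Ro-20-1724) added; 0.5hr RT; d2-cAMP and anti-cAMP-cryptate added; 1hr RT; 665/615 nm read.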

The target is the same in test [16]. In words: Adrenergic beta2 receptor (ADRB2) small molecule agonists, cell-based qHTS assay (AID 1963593).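 Note: CHO cells stably overexpressing human ADRB2.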 The method in brief: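 CHO cells stably over-expressing ADRB2 were plated overnight at 37C, then dosed with compounds plus a stimulation mix containing 100uM IBMX and 25uM Ro-20-1724 for 0.5hr at room temperature. cAMP was measured by HTRF competition, 1hr.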

Test [17] deals with D(2) dopamine receptor (Homo sapiens) (UniProt P14416). In words: Dopamine D2 receptor (DRD2) small molecule antagonists, cell-based qHTS assay (AID 1963595; active = well fitted inhibition curve with a large enough effect in the signal ratio in the repeat runs, with a control signal flat; the % refers to the signal ratio). The method in brief: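 HEK293 cells stably expressing DRD2 were preincubated with 0.1 mM Ro20-1724, then with compound for 10 min at room temperature. Cells were stimulated with 200 nM NKH477 plus 12 nM quinpirole for 30 min, and cAMP was read by HTRF.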

For test [18] the target is unchanged. Put plainly: Dopamine D2 receptor (DRD2) small molecule agonists, cell-based qHTS assay (AID 1963594). Note: nearly all actives have a fitted effect of over 35% in size. The method in brief: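 HEK293 cells stably expressing human DRD2, pre-treated with PDE inhibitor Ro20-1724 (0.1 mM final) and compound 10 min at room temperature, then stimulated with NKH477 (200nM […]) for 30 min. cAMP read by HTRF (665/620 nm).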
Test [19] can be described thus: cAMP Responsive Elements (CRE) small molecule antagonists, cell-based qHTS assay (AID 1963591; active = well fitted inhibition curve with a large enough effect in the signal ratio in the repeat runs, not every such curve was filed as active; the % refers to the signal ratio). The method in brief: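 Inhibition of NKH477-driven (0.25 uM final) CRE-beta-lactamase signal in HEK293T cells, 3 h compound exposure at 37 °C, detected by FRET substrate fluorescence.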
Test [20] is described as follows: p53 small molecule agonists, cell-based qHTS assay with rat liver microsomes (AID 1963578). The method in brief:
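Compound in DMSO added to p53RE-bla cells 5 h post-plating; rat microsomes/NADPH 0.5 mg/mL final; 16 h, 37 C; LiveBLAzer 2 h RT.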

A number with no mark means an inactive call. Records with an inconclusive call do not appear. Active and inactive are the calls of the source. Unless noted, calls come from the whole dose curve.

5-hydroxytryptamine receptor 2A (Homo sapiens), sequence (P28223 whole entry, looked up): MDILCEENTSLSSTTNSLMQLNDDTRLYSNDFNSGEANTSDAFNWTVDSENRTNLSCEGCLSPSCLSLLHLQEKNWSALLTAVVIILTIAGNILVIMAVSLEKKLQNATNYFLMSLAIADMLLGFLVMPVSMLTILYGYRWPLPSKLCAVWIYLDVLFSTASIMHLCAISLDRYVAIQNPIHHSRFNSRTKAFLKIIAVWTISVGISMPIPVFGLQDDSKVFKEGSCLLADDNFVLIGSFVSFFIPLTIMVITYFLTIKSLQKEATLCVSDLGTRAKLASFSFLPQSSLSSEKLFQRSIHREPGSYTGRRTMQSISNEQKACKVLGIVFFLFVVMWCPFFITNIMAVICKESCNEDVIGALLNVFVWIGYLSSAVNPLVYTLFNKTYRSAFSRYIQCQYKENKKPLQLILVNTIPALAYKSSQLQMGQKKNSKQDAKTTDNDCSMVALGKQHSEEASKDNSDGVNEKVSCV
Beta-2 adrenergic receptor (Homo sapiens), sequence (P07550 whole entry, looked up): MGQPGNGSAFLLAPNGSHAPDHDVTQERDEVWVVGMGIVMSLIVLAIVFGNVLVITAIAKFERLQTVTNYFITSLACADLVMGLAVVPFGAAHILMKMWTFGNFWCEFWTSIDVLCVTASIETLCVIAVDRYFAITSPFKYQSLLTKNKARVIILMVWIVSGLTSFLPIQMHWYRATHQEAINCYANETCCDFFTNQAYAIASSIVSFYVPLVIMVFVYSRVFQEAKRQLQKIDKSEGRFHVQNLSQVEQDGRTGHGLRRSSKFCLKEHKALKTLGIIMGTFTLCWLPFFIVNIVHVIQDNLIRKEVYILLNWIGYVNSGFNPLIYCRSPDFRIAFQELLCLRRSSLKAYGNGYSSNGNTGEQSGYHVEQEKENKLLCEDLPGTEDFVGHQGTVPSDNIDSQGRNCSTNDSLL
Gonadotropin-releasing hormone receptor (Homo sapiens), sequence (P30968 whole entry, looked up): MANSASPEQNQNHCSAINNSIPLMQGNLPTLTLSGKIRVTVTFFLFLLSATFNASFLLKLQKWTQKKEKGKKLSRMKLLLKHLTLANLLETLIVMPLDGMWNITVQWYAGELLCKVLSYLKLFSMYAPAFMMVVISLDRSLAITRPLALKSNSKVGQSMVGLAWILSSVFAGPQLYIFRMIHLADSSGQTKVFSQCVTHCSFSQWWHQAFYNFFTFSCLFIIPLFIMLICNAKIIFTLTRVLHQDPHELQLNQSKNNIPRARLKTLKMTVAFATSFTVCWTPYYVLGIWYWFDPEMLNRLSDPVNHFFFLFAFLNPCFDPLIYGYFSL
D(2) dopamine receptor (Homo sapiens), sequence (P14416 whole entry, looked up): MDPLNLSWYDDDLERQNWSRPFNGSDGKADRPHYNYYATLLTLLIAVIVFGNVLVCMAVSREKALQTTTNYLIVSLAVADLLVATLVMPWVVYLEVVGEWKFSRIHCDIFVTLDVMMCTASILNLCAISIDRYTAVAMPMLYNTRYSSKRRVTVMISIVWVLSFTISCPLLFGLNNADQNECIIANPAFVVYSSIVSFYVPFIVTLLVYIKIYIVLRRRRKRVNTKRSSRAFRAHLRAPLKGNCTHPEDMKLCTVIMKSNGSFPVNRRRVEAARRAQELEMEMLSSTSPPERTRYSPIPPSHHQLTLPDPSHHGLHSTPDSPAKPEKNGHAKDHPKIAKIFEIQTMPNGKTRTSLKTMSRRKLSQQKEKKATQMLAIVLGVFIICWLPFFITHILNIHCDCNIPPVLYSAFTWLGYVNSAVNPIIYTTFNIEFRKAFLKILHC
KiSS-1 receptor (Homo sapiens), sequence (Q969F8 whole entry, looked up): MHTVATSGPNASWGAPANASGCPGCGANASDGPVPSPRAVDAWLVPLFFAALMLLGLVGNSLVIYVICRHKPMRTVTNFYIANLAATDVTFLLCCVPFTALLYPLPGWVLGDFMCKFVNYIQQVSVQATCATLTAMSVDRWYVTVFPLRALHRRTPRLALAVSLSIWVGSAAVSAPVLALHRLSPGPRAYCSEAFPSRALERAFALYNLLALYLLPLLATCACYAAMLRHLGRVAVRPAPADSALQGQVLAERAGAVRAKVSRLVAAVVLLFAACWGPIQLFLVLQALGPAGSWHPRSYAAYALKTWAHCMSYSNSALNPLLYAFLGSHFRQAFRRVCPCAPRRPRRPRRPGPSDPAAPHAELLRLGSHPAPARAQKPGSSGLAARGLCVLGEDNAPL
Muscarinic acetylcholine receptor M1 (Homo sapiens), sequence (P11229 whole entry, looked up): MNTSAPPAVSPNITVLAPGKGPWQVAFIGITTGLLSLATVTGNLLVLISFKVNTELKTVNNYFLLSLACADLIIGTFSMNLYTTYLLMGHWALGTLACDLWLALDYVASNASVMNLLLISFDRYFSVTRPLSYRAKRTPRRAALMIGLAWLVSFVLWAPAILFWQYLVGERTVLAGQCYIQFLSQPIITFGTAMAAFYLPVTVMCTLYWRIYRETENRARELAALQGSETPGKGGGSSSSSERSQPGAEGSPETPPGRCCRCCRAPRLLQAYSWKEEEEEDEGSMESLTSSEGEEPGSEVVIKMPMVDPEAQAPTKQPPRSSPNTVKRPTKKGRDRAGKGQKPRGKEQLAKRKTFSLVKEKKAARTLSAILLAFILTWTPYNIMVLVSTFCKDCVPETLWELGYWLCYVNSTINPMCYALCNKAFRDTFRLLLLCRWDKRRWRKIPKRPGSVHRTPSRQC

As for `COCCOc1cc2cc(C(=O)NC3CCN(C(C)C)CC3)n(CC(=O)Nc3ccc(Cl)cn3)c2cn1`, the Potency entry in test [1], in test [2], in [3], in test [4], in [5] and in test [6] was “inactive” in each case. In addition, the Potency entry in [7], in [8], in [9], in test [10], in test [11] and in [12] was “inactive” in each case. Moreover, the Potency entry in test [13], in test [14], in test [15], in test [16] and in [17] was “inactive” throughout.
As to `C[C@H]1c2cccc(O)c2C(O)=C2C(=O)[C@]3(O)C(O)=C(C(N)=O)C(=O)[C@@H](N(C)C)[C@@H]3[C@@H](O)[C@@H]21`, the Potency result in test [1], in [2], in [3], in test [4], in [5] and in test [6] was “inactive” throughout. Also, the Potency result in test [7], in test [8], in test [9], in [10], in test [11] and in test [12] was “inactive” in each case. The Potency result in test [13], in [15], in [16], in test [18] and in test [17] was “inactive” in each case.
For `O=S1(=O)CCCC1`, the Potency entry in [1], in [2], in [3], in test [4], in [5] and in test [6] was “inactive” each time. The Potency result in test [7], in test [8], in [10], in test [11], in [12] and in [13] was “inactive” in each case. The Potency result in test [14], in [19], in test [15], in test [16] and in [18] was “inactive” in each case.
In the case of `Cc1cc(NC(=O)C(=O)O)cc(C)c1Oc1ccc(O)c2c1CCC2`, the Potency result in test [1], in [2], in test [3], in test [4], in test [5] and in test [20] was “inactive” throughout. For the same compound, the Potency entry in test [7], in [9], in [10], in test [11], in [12] and in test [13] was “inactive” in each case. Further, the Potency entry in [14], in test [15], in test [16] and in [17] was “inactive” throughout.
Turning to `COc1ccccc1N1CCN(CC(O)COc2cccc3ccccc23)CC1` (stereo not given), the Potency entry in [1], in test [2], in test [3], in test [4], in test [5] and in [20] was “inactive” in each case. Besides, the Potency result in [7], in [8], in test [9], in test [11], in test [12] and in [13] was “inactive” in each case. The Potency in test [10] is 5.79 µM (active); in [15], 2.11 µM (active).
Turning to `O=c1[nH]sc2ccccc12`, the Potency in [1] is 24.3 µM (active); in [2] it was 12.2 µM (active). In addition, the Potency entry in [3], in test [4], in [5], in test [20], in test [8] and in test [9] was “inactive” throughout. For the same compound, the Potency entry in [10], in test [12], in [13], in test [16] and in test [17] was “inactive” each time.
In the case of `NC(=O)Cn1c(=O)cc(CCN2CCN(c3nccc4sccc34)CC2)c2ccc(F)cc21`, the Potency result in test [1], in [2], in [3], in test [4], in [5] and in [20] was “inactive” each time. Also, the Potency entry in test [7], in [8], in [11], in test [13], in test [18] and in [17] was “inactive” throughout. Also, the Potency in [12] is 23.7 µM (active); in test [15], 27.3 µM (active).
Regarding `C=C1c2cccc(O)c2C(O)=C2C(=O)[C@]3(O)C(O)=C(C(N)=O)C(=O)[C@@H](N(C)C)[C@@H]3[C@@H](O)[C@H]12`, the Potency entry in test [1], in test [2], in test [3], in test [4], in [5] and in test [6] was “inactive” in each case. In addition, the Potency result in test [7], in test [8], in test [9], in [11], in test [12] and in test [13] was “inactive” each time. The Potency result in test [14], in [19], in test [15], in [18] and in test [17] was “inactive” each time.
